Records with an inconclusive call do not appear. Unmarked numbers belong to inactive results. Calls of active or inactive are those of the source. Calls come from the whole dose curve; as a rule, active = well fitted activation curve with a large enough effect; inconclusive = small, poorly fitted or top-dose-only effect; inactive = no such curve, though single readings can be large or run the other way.
Potency is the fitted concentration of half-maximal effect.

A short description of this assay: qHTS assay for re-activators of p53 using a Luc reporter: Hit Validation. For activation: 0% is about no effect. Note: nearly all actives have a fitted effect of over 75% in size. Conditions: p53-responsive luciferase reporter cells, luminescence, H1299 line expressing heat-sensitive Ala138Val p53; series mostly up to 46.1 µM. In a few lines:
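H1299 (p53-null) cells stably carrying p53-A138V and a BP100-luciferase reporter, 1000 cells/well, treated 24 h at 37 deg C. Compounds at several concentrations, 1:5 dilution; nocodazole control; luminescence read after 10 min with detection reagent.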
For the molecule `N#Cc1nc(COc2ccccc2)oc1N1CCOCC1`, the Potency result is “inactive”.

`Cc1ccc(C)n1-c1cccc(NC(=O)c2ccccc2)c1`: the Potency result was “inactive”.

Consider `N#Cc1cc2c(nc1SCC(=O)Nc1nccs1)CCCCC2`, for which the Potency was 0.206 µM (active).

Consider `c1ccc2oc(C3=NNC(=NC4CC4)SC3)cc2c1`, for which the Potency is 0.366 µM (active).

On to `Cc1nc(NC(=O)c2csc3ccccc23)sc1C`, for which the Potency was 0.82 µM (active).

Turning to `Cc1nn(-c2ccccc2)c(C)c1/C=N/Nc1nc2ccccc2[nH]1`, the Potency is 0.731 µM (active).

As for `O=C(NNC(=S)NC1CCCCC1)c1cccs1`, the Potency result was “inactive”.

Regarding `CC(C)c1ccc(OCC(=O)NC(C)c2ccccc2)cc1` (stereo not drawn), the Potency entry is “inactive”.

As to `O=C(N/N=C\c1cccc(Cl)c1)c1n[nH]c2c1CCCC2`, the Potency is 4.11 µM (active).

On to `CC(C)OC(=O)CCCCCN1C(=O)CSC1=S`, for which the Potency entry was “inactive”.

`Cc1ccc(OCC(=O)Nc2ccc(Cl)cc2)c([N+](=O)[O-])n1`: the Potency was 16.4 µM (active).

With `C/C(=N\OCC(=O)NC12CC3CC(CC(C3)C1)C2)c1cc2ccccc2o1`, the Potency result is “inactive”.

In the case of `CN(C)c1cccc(C(=O)NNC(=O)CN2C(=O)C3CC=CCC3C2=O)c1` (stereo not drawn), the Potency was 2.31 µM (active).

Turning to `CC(C)(C)c1cc(-n2ccnc2)n2ncc(-c3ccc(Cl)cc3)c2n1`, the Potency result was “inactive”.

For the molecule `CCOC(=O)c1[nH]nc(C(=O)c2ccc(Br)cc2)c1O`, the Potency result is “inactive”.

Regarding `Fc1cccc2sc(Nc3nnc(-c4ccco4)o3)nc12`, the Potency was 11.6 µM (active).

Consider `N=C1C(c2nc3ccccc3s2)=C(O)CN1Cc1ccccc1`, for which the Potency is 14.6 µM (active).

As for `Cc1ccc(-c2nc(-c3cccnc3)no2)c(C)c1`, the Potency is 4.61 µM (active).

On to `O=C(NNc1c2ccccc2nc2ccccc12)c1ccc(O)cc1`, for which the Potency entry is “inactive”.

Take `Fc1cccc(NCc2cn3ccccc3n2)c1`: the Potency is 3.26 µM (active).

On to `COC(=O)c1ccc(/C=C/c2ccc3cccc(OC(C)=O)c3n2)cc1`, for which the Potency is 2.91 µM (active).

As to `CCOc1cc(S(=O)(=O)NC2CCCCCC2)ccc1F`, the Potency entry was “inactive”.

Regarding `CN(C)c1ccc(/C=N/N=C/c2ccccc2O)cc1`, the Potency was 0.461 µM (active).

`Cc1cc2[nH]c3ccccc3c2c(C)n1`: the Potency result is “inactive”.

As for `CCOC(=O)N(Cc1ccccc1)C(C(=O)O)C(C(=O)O)N(Cc1ccccc1)C(=O)OCC` (stereo not drawn), the Potency entry is “inactive”.

As for `Cc1cccc2nc(CSC(=N)N)c(Br)n12`, the activation is 3.7% [at 9.22 µM].

Take `Cc1cc(C(=O)Nc2nc3c(s2)CCCC3)cs1`: the Potency is 0.231 µM (active).

Take `COc1cccc(-c2nc3cc(C)ccc3o2)c1`: the Potency was 0.411 µM (active).

For the molecule `Cc1ccc(NC(=O)/C=C/c2ccco2)nc1`, the Potency is 2.59 µM (active).

Regarding `O=C(NC12CC3CC(CC(C3)C1)C2)c1ccc(-c2cccc(Cl)c2)o1`, the Potency is 23.1 µM (active).

As to `CCOCC(=O)Nc1nc2ccc(OCC)cc2s1`, the Potency is 16.4 µM (active).

Regarding `Nc1nc2ccc(N3CCOCC3)cc2s1`, the Potency entry was “inactive”.

On to `Cc1ccccc1C(=O)Nc1ccc(Br)cn1`, for which the Potency is 3.66 µM (active).

In the case of `O=C(CSc1nnc(-c2ccc3c(c2)OCCO3)o1)N1CCCC1`, the Potency is 7.31 µM (active).

As for `COc1cc(NC(=O)CSCc2ccc(Cl)cc2)c(C(=O)O)cc1OC`, the Potency result was “inactive”.

As for `COc1cccc(C2(c3cccc(OC)c3)CC2C(=O)Nc2cccc3ccccc23)c1` (stereo not drawn), the Potency entry was “inactive”.

As to `CN(C)/C=N/c1cnc(C(=O)c2ccc(Cl)cc2)n1C`, the Potency is 2.59 µM (active).

As to `COc1ccc2c(=O)c(-c3nc(C)cs3)coc2c1`, the Potency is 2.06 µM (active).

(Values after PubChem BioAssay AID624305 (National Center for Advancing Translational Sciences (NCATS), 2012).)
